Experimental findings from PMC10668032, “Altered binding affinity of SIX1-Q177R correlates with enhanced WNT5A and WNT pathway effector expression in Wilms tumor” are described below.

Whole data set: some 33,000 sequences, median “e-score” near -0.053, cut for the highest 2% near 0.38. Many of the other results were omitted from the sample, so the highest values are more common in it than they were.

The target in this assay is T1, SIX1 homeodomain (reference allele) (human, UniProt Q15475 108-198).
T1 sequence: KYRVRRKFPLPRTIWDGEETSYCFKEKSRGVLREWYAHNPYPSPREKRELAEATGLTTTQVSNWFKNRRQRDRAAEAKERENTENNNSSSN
Description: universal protein binding microarray; Universal all-10-mer PBM (8x60K, AMADID 030236), 300 nM GST-tagged protein, Alexa Fluor 488 anti-GST; buffer, salt, pH and temperature not stated (as in Berger); high values mean tight binding. As to conditions: protein: ivt; tags: N-terminal GST; dsDNA, one strand shown. The essentials:
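Homeodomains fused to GST were made by in vitro transcription/translation and measured by anti-GST western blot with a recombinant GST standard curve. At 300 nM final concentration, they were applied in duplicate to universal 'all 10-mer' protein binding microarrays (8×60K format).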
In the case of ATATGATG, the binding signal worked out at 0.202 ± 0.0156 E-score.
The value for GAATCCGA was 0.188 ± 0.0166 E-score; that for ATGATATG was 0.472 ± 0.0175 E-score.
Take CTATCGTC: the binding signal was determined as 0.163 ± 0.0581 E-score.
The value for ATGGATCG was 0.345 ± 0.0571 E-score; that for CCGGATCG was 0.417 ± 0.0468 E-score.
The value for CGATACGC was 0.434 ± 0.00646 E-score; that for AATATCAG was 0.225 ± 0.129 E-score; that for ATCATACA was 0.306 ± 0.0152 E-score.
The value for GGTGTCCA was 0.314 ± 0.0555 E-score.
In the case of GATCCTAC, the binding signal amounted to 0.32 ± 0.0262 E-score.
With ACTATCTC, the binding signal worked out at 0.209 ± 0.0851 E-score.
The value for CCATCCGG was 0.235 ± 0.079 E-score.
The value for GATCCGGC was 0.3929 ± 0.00159 E-score; that for CAGCTATC was 0.25 ± 0.0918 E-score.
Then AATCCCTA, with 0.185 ± 0.0203 E-score.
As for CTATCTGA, the binding signal was found to be 0.231 ± 0.0348 E-score.
The value for GAGGATAA was 0.278 ± 0.00471 E-score.
Then ACACCACA, with 0.328 ± 0.0113 E-score; and GCGGATAC, with 0.43 ± 0.00572 E-score; and CTATGATA, with 0.394 ± 0.0185 E-score.
Then TAGGTATA, with 0.382 ± 0.0292 E-score; and CTATCGGA, with 0.289 ± 0.00216 E-score; and ATAGGGTG, with 0.161 ± 0.00687 E-score.
On to GATAATCC, for which the binding signal worked out at 0.34 ± 0.0479 E-score.
Then CCAGGATA, with 0.38 ± 0.00746 E-score; and ATCACTAC, with 0.287 ± 0.0143 E-score; and ATCATAAT, with 0.229 ± 0.0622 E-score.
Then CTATACGC, with 0.215 ± 0.0251 E-score; and CAGGGCGA, with 0.216 ± 0.0603 E-score.
Then ATCCCATG, with 0.311 ± 0.0488 E-score; and CTGAGACC, with 0.261 ± 0.00696 E-score.
AGATACAG: the binding signal came to 0.246 ± 0.0181 E-score.
On to ATCATGAG, for which the binding signal was 0.23 ± 0.0357 E-score.
Then AATACCAC, with 0.33 ± 0.0283 E-score; and TATCTTCA, with 0.251 ± 0.0591 E-score.
Then ACTATCAC, with 0.279 ± 0.062 E-score; and CGATCCGA, with 0.396 ± 0.0357 E-score; and ATCCCGAT, with 0.378 ± 0.0289 E-score.
CGGTATGA: the binding signal is 0.225 ± 0.00643 E-score.
For the sequence ATATCAAA, the binding signal worked out at 0.374 ± 0.0809 E-score.
The value for CGTGGATA was 0.362 ± 0.0371 E-score; that for ATTACCCC was 0.177 ± 0.0101 E-score; that for AACATATA was 0.235 ± 0.0646 E-score.
Then CCGATAAC, with 0.239 ± 0.00451 E-score.
The value for GGGAGATA was 0.3342 ± 0.000849 E-score; that for GAAGTATC was 0.407 ± 0.0492 E-score.
CCTATATC: the binding signal worked out at 0.352 ± 0.0286 E-score.
For the sequence GTATTAGA, the binding signal turned out to be 0.237 ± 0.0563 E-score.
Then AGATCAAA, with 0.188 ± 0.0637 E-score; and GATCGATC, with 0.362 ± 0.0437 E-score.
Then GCGTATAA, with 0.16 ± 0.104 E-score.
Then ATCGGCTG, with 0.167 ± 0.0425 E-score; and CCCCGTAG, with 0.176 ± 0.139 E-score.
TATTGGCA: the binding signal is 0.223 ± 0.0277 E-score.
Then GGGATCGA, with 0.385 ± 0.0533 E-score; and AAAGATAT, with 0.351 ± 0.0934 E-score; and GGATCCGA, with 0.376 ± 0.0683 E-score.
For the sequence TACTGCAA, the binding signal was 0.163 ± 0.0382 E-score.
Then AGTATCCC, with 0.412 ± 0.00869 E-score; and CGTATCCC, with 0.389 ± 0.00815 E-score.
Then GATCCGTA, with 0.383 ± 0.00781 E-score; and AGAGATCT, with 0.198 ± 0.0724 E-score; and ATATTGTA, with 0.294 ± 0.0399 E-score.
Then TAGTGTGA, with 0.184 ± 0.00834 E-score.
Turning to AACTACAC, the binding signal came to 0.169 ± 0.006 E-score.
In the case of TATACATA, the binding signal stood at 0.246 ± 0.0104 E-score.
Regarding CAGTATCC, the binding signal was determined as 0.39 ± 0.0154 E-score.
The value for ATATCCTG was 0.394 ± 0.0206 E-score; that for TAGATCTA was 0.175 ± 0.0374 E-score; that for ATAACATC was 0.165 ± 0.0558 E-score.
The value for ATCGCTTG was 0.156 ± 0.032 E-score.
Consider GGATCAAA, for which the binding signal is 0.372 ± 0.0497 E-score.
For AGGATCGC, the binding signal turned out to be 0.27 ± 0.0489 E-score.
Then ACACCGGA, with 0.364 ± 0.0193 E-score.
The value for ATCTCTCC was 0.184 ± 0.128 E-score.
The value for CGGATACG was 0.38745 ± 0.000205 E-score; that for ATTAGTGA was 0.152 ± 0.0306 E-score.
For the sequence AAGGTATT, the binding signal was 0.248 ± 0.0945 E-score.
For CTAATACC, the binding signal was found to be 0.285 ± 0.0649 E-score.
The value for CGAGGATC was 0.333 ± 0.023 E-score; that for GGTATACA was 0.3843 ± 0.00371 E-score.
For the sequence AGGTGTAC, the binding signal turned out to be 0.182 ± 0.0154 E-score.
The value for CGATCTTC was 0.288 ± 0.0189 E-score; that for ATACGCAG was 0.314 ± 0.0177 E-score.
Then AAGACACC, with 0.347 ± 0.0269 E-score.
The value for ATCAAAAA was 0.153 ± 0.0897 E-score.
Regarding GATCGCCA, the binding signal worked out at 0.211 ± 0.0516 E-score.
With TAGGCGAA, the binding signal was 0.164 ± 0.00529 E-score.
